TDP1 block – qHTS Assay for Inhibitors of Tyrosyl-DNA Phosphodiesterase (TDP1) | Tyrosyl-DNA phosphodiesterase 1 (Homo sapiens), Q9NUW8 | recombinant TDP1, AlphaScreen DNA substrate cleavage | Potency, µM (titrated, usually from 130 µM), for the others: at the highest dose activity change, negative = inhibition, usual class: inhibitors | 350,000 tested, 0.28% active | AID 485290, 2010; also: nearly all actives have a fitted effect of over 40% in size
Target sequence (Q9NUW8 whole entry, looked up): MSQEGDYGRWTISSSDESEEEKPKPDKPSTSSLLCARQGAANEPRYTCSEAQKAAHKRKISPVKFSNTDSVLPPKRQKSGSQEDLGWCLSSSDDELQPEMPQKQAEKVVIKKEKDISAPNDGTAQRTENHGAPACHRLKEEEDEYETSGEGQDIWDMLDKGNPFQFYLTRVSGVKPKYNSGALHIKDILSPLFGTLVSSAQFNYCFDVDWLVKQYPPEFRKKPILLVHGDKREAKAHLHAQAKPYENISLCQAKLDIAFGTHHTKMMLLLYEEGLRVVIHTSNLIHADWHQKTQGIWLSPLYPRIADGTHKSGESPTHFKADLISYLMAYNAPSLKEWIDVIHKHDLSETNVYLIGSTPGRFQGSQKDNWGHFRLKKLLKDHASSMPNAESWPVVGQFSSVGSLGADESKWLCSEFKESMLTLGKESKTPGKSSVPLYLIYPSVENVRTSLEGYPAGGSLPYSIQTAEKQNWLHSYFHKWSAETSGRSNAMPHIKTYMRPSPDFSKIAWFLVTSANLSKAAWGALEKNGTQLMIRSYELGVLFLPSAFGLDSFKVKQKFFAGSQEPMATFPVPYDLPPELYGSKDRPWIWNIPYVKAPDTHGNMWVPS
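Signal: AlphaScreen proximity between streptavidin donor and anti-FITC acceptor beads on intact substrate. Reaction: Tdp1 1 nM, substrate 15 nM final, 5 min RT after 15 min compound preincubation.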
VP16 counter – VP16 counterscreen qHTS for inhibitors of ROR gamma transcriptional activity | 310,000 tested, 3.5% active | Potency, µM (series often up to 53.6 µM), inactives show top-dose activity, negative = inhibition, hits mostly inhibitors | Drosophila S2 Gal4-VP16 UAS-luciferase, luminescence, 20 h;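 also: Gal4-VP16 expression switched on by copper sulfate through the metallothionein promoter; nearly all actives have a fitted effect of over 50% in size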
RORg inh – qHTS for inhibitors of ROR gamma transcriptional activity; Drosophila S2 Gal4-RORgamma UAS-luciferase reporter, 20 h; Potency, µM (series often up to 53.6 µM), for inactives: at the highest dose activity change, negative = inhibition, hits mostly inhibitors; 310,000 tested, 5.4% active; AID 2551, 2010; also: nearly all actives have a fitted effect of over 60% in size
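Stable Schneider cell line, Gal4 DNA-binding domain fused to ROR gamma, UAS-luciferase. Cmpd 1 hr RT → CuSO4 700 uM final → 20 hr RT → luciferase reagent 10 min → luminescence.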
DT40 TDP1 no CPT – qHTS for Inhibitors of human tyrosyl-DNA phosphodiesterase 1 (TDP1): qHTS in cells in absence of CPT. 420,000 tested, 15% active. AID 686978, 2013. Potency, µM (titrated, usually from 46.2 µM), for inactives: top-dose activity change, negative = growth inhibition, most hits filed as inhibitors. DT40 Tdp1-/- hTDP1 cells, no CPT, ATP luminescence, 48 h; also: nearly all actives have a fitted effect of over 55% in size
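A cellular qHTS used chicken DT40 cells lacking endogenous Tdp1 but carrying stably transfected human TDP1. Compounds were applied without camptothecin, and cell growth kinetics were judged by ATP-dependent luminescence after ≥48 hr.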
TDP1 cell CPT – qHTS for Inhibitors of human tyrosyl-DNA phosphodiesterase 1 (TDP1): qHTS in cells in presence of CPT | Potency, µM (doses to about 46.2 µM), without a hit: top-dose activity change, negative = growth inhibition, actives largely listed as inhibitors | chicken DT40 Tdp1-/-;hTDP1 cells + 20 nM CPT, ATP luminescence, 48 h | 420,000 tested, 12% active | AID 686979, 2013; also: nearly all actives have a fitted effect of over 55% in size
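Chicken DT40 Tdp1-/- cells stably complemented with human TDP1 were seeded at 400 cells/well in medium containing 20 nM camptothecin, exposed to pin-transferred compounds, and grown at 37 °C for at least 48 hr. Viability was read as ATP luminescence.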
Numbers without * were called inactive; ? = inconclusive; / = no result shown; [ ] = another dose, or the depositor's remark. Compounds with a hit are over-represented: about 19% of the library has one in this group of screens. Calls follow the shape of the dose curve; as a rule, active = well fitted curve in the direction sought with a large enough effect; inconclusive = small, poorly fitted or top-dose-only effect, or another doubt; inactive = no such curve, though single readings can be large; an effect the other way counts as inactive or inconclusive. % is scaled to controls: 0 for no effect and ±100 for the full control effect; potency is read from the fitted curve at half-maximal effect.

SMILES	TDP1 block	VP16 counter	RORg inh	DT40 TDP1 no CPT	TDP1 cell CPT
COC(=O)Cn1c(=NC(=O)c2cccc(OC)c2)sc2cc(OC)ccc21	/	-4%	-10%	23µM*	-74%
Cc1ccc(/C=N/NC(=O)c2nnn(-c3nonc3N)c2CSc2ccccc2)s1	-6%	5µM*	4µM*	-7%	19%
O=C(Nc1ccccc1Cl)c1ccc([N+](=O)[O-])o1	4%	16µM*	10µM*	29µM*	?
CC(=O)N/C(N)=N/c1nc2cc([N+](=O)[O-])ccc2o1	4%	15%	-31%	-24%	0%
O=C(CN1C2CCCC1CC(NC(=O)c1ccco1)C2)Nc1ccccc1C(F)(F)F (centres undefined)	7%[56.1 µM]	-9%	?	23µM*	23µM*
COc1ccc(S(=O)(=O)N2CCN(c3ccc4nnc(-c5ccc(F)cc5)n4n3)CC2)cc1	5%	-15%	1%	15µM*	12µM*
CCCCN(C)c1ncnc2c1cnn2-c1cccc(Cl)c1	/	/	/	16µM*	23µM*
Cc1sc2ncnc(N3CCC(C(=O)Nc4ccc(S(N)(=O)=O)cc4)CC3)c2c1C	3%	/	/	15µM*	?
CCC(=O)N1CCN(c2ccc(OC)cc2[N+](=O)[O-])CC1	2%	6%	-13%	-19%	-6%
CCCCCCN(C(=O)CCl)c1ccccc1	6%	?	?	10µM*	16µM*
CC(=Nc1cccc(C)c1)c1sc2ccccc2c1O	0%	-23%	-28%	-17%	0%
Cc1[nH]n(-c2ccccc2)c(=O)c1C(=O)c1ccc(Cl)cc1	4%	6%	11µM*	?	?
COCCCn1c(C)cc(C(=O)CN2c3cccc4cccc(c34)S2(=O)=O)c1C	4%	/	/	16µM*	29µM*
CN(Cc1ccccc1)S(=O)(=O)c1ccc(Cl)c(C(=O)OCC(=O)NC2CCS(=O)(=O)C2)c1 (centres undefined)	2%	/	/	3%	-4%
Cc1ccc(Sc2c(C(=O)NCc3ccccc3C)[nH]c3ccccc23)cc1	-6%	/	/	-55%	?
CCC1=C2CC[C@H]3C(=O)N(c4ccccc4)C(=O)[C@H]3[C@H]2[C@@]2(C)C(=NCc3ccccc3)OC(=O)N2C1=O	6%	3%	-1%	?	?
CCc1ccccc1NC(=O)CSc1nnc(CC)c(CC)n1	3%	/	/	-17%	-17%
Cn1ccnc1C(O)(c1nnc(-c2ccccc2)o1)C(F)(F)F (centres undefined)	3%	?	7.1µM*	-12%	0%
CCCn1c(=S)[nH]c2cc(OC)c(OC)cc2c1=O	2%	7.9µM*	3.2µM*	-12%	-3%
O=C(NNC(=S)NC(=O)c1ccc(Br)cc1)c1cccc([N+](=O)[O-])c1	/	?	14µM*	16µM*	18µM*
CCC(C)NC(=O)c1cc(-c2cccs2)nc2ccccc12 (centres undefined)	/	4%	13%	?	27%
Cc1ccc(N2C(=O)c3oc4ccccc4c(=O)c3C2c2cccc(O)c2)nc1 (centres undefined)	/	/	/	?	21µM*
CCOc1cccc(NC(=O)CSc2nc(C)c3c(c2C#N)CCCC3)c1	3%	2%	-12%	3%	-6%
CCC(=O)NCCNc1ccc([N+](=O)[O-])cn1	0%	1%	-1%	/	/
CCN1CCN(c2ncc(C(=O)Nc3ccccc3C(=O)OC)c3ccccc23)CC1	4%	-17%	-3%	16µM*	23µM*
COc1cccc(-c2nc(NCc3ccccc3OC)c3ccccc3n2)c1	/	0%	6%	?	?

Screens (PubChem BioAssay)
